PubChem BioAssay (NCI)
The panel holds about 79,000 compounds, 15% with a hit somewhere; the sample as a whole holds those more often. Calls of active or inactive are those of the source. No stated cut-off is given here; in the data, active means growth inhibition above about 70%; inactive means the rest.

Assay: NCI Yeast Anticancer Drug Screen. Data for the sgs1 mgt1 strain (AID 161);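 further: 0% = growth of cultures given vehicle only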
Conditions: S. cerevisiae sgs1 mgt1 strain, at 50.0 µM (retest, dose inferred, filed as 5.0), active compounds read high
Summary of the method: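 Read-out: growth inhibition vs vehicle controls. Cells: mutant yeast strain deficient in DNA damage repair.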

SMILES	growth inhibition
O=CC=C(c1ccccc1)c1ccccc1	97% (active)
FC(F)(F)c1nc2nc(Cl)c(Cl)nc2n1CCCN1CCOCC1	72% (active)
BrCC[P+](c1ccccc1)(c1ccccc1)c1ccccc1	99% (active)
N#CSc1ccc(S(N)(=O)=O)cc1	85% (active)
O=[N+]([O-])c1ccc2nc3ccccc3cc2c1	89% (active)
O=C(NC(Nc1ccc(F)c(Cl)c1)(C(F)(F)F)C(F)(F)F)C(C(F)(F)F)C(F)(F)F	72% (active)
O=C(/C=C\c1ccc(Cl)cc1Cl)c1cccs1	71% (active)
O=C(NCCCCNCCCNC(=O)c1cc(-c2ccccc2)nc2ccccc12)c1cc(-c2ccccc2)nc2ccccc12	58% (inactive)
NC(=NCc1ccccc1)N/N=C\c1ccnc2ccccc12	75% (active)
CCCCN(CCCC)CCSc1ccc(Cl)cc1	70% (active)
COc1cc(C2C3=C(COC3=O)Oc3cc4c(cc32)OCO4)ccc1O (centres undefined)	77% (active)
C#CCCCc1ccccc1	15% (inactive)
CCc1ccc(NS(=O)(=O)c2ccccc2)c([N+](=O)[O-])c1	54% (inactive)
COc1ccc(C2c3cc4c(cc3OC(C)(O)C2C)OCO4)c(OC)c1 (centres undefined)	70% (active)
COC(=O)c1ccc(CCC2=CC(=O)C(Br)=CC2=O)cc1	0% (inactive)
NNC(=O)CCc1ccc2ccc3ccccc3c2c1	-14% (inactive)
Cn1c2ccccc2c(=O)c2cc(NC(=O)CCCCC(=O)Nc3ccc4c(c3)c(=O)c3ccccc3n4C)ccc21	16% (inactive)
CC(CC(C)(C)[N+](C)(C)C)[N+](C)(C)C (centres undefined)	91% (active)
CC1CCN(CCC(=O)c2ccc(Cl)cc2)CC1	50% (inactive)
CCCCCCCCCCCCCCC(C(=O)[O-])[n+]1ccccc1 (centres undefined)	45% (inactive)

SMILES	growth inhibition
CNC1C(OC2C(OC3C(O)C(O)C(N=C(N)N)C(O)C3N=C(N)N)OC(C)C2(O)CO)OC(CO)C(O)C1O (centres undefined)	-6% (inactive)
O=C(O)c1ccccc1-c1ccccc1C(=O)Nc1ccc2c(c1)Cc1ccccc1-2	17% (inactive)
O=[N+]([O-])c1cccc2nc3ccccc3c(NCCCN3CCOCC3)c12	98% (active)
C=CC(C)(O)CCC1C(=C)C(O)CC2C(C)(C)CCCC12C (centres undefined)	81% (active)
CN1c2ccc(Cl)cc2C(=O)NC1c1ccc([N+](=O)[O-])s1 (centres undefined)	94% (active)
[O-][n+]1c2ccc(O)cc2nc2ccc(Br)cc21	86% (active)
O=C1c2ccccc2-c2nc3ccccc3nc21	25% (inactive)
CCCCN1C(=O)N(c2ccc(OCC)cc2)C2N(CCCC)C1C(C)(C)C2(C)C (centres undefined)	82% (active)
CO[C@H]1C[C@](C)(O)Cc2cc3c(c(O)c21)C(=O)c1c(O)cc2c(c1C3=O)O[C@@H]1O[C@@]2(C)[C@H](O)[C@@H](N(C)C)[C@@H]1O	-1% (inactive)
COc1cc2c(cc1[N+](=O)[O-])C(=O)C(Br)(Br)CCC2	100% (active)
O=C1OC(CCl)CN1/N=C/c1ccc([N+](=O)[O-])o1 (centres undefined)	89% (active)
CN(C)CCOc1ccc2c(c1)C/C(=C/c1ncc([N+](=O)[O-])n1C)C2=O	82% (active)
CCCCCCCCCCCCCCCCCCN(C)CC(COP(=O)([O-])OCC[N+](C)(C)C)OC (centres undefined)	99% (active)
CC(C)c1ccccc1NC(=O)/C(Cl)=C(\Cl)C(=O)O	16% (inactive)
O=[N+]([O-])C(=C(Sc1ccccc1)Sc1ccccc1)C(Cl)=C(Cl)Cl	53% (inactive)
C(=C\c1ccccc1)/COc1ccccc1C(N1CCOCC1)n1nc2ccccc2n1 (centres undefined)	97% (active)
O=C1C(Nc2ccccc2)=C(Oc2ccccc2)C(=O)c2ccccc21	17% (inactive)
CCN(CC)CCN1C(=O)c2cccc3cc(OC)cc(c23)C1=O	27% (inactive)
CN(C)Cc1cc(N=Nc2ccc(Cl)cc2)cc(CN(C)C)c1O	46% (inactive)
